The list is not random: actives were taken first. Their share in the collection is about 2.3%.
UBC13 inh – inhibitors of human UBC13 polyubiquitin chain formation; inhibition, % at 20 µM; TR-FRET; P61088; AID 485273; actives 0.47% (n = 330,000); in the data active = inhibition above about 45%, passing the limit was not always enough
Target sequence (P61088 whole entry, looked up): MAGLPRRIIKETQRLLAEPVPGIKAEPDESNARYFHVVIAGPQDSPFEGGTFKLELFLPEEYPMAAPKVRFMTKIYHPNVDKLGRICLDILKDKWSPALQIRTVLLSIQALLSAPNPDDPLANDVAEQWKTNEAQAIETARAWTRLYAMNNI
MEKK3 PB1 HTS – raises or lowers MEK5 binding to the human MEKK3 PB1 domain; Q99759; bead-based flow cytometry, Alexa488-MEK5 binding to MEKK3; actives lie on both sides; 0 = blocked by unlabeled MEK5, 100 = vehicle; binding response (% of control), % at 10 µM; actives 1.4% (n = 290,000); AID 1529;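 active = binding response more than 3 SD above or below the average of its plate-row segment, actives on both sides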;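 note: Alexa488 bead fluorescence after subtracting the streptavidin-only scavenger bead signal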
MEKK2wt PB1 HTS – raises or lowers MEK5 binding to wildtype human MEKK2 PB1 domain | bead flow cytometry, Alexa488-MEK5 binding to MEKK2 WT; actives lie on both sides | binding response (% of control), % at 10 µM | actives 1.1% (n = 290,000) | Q9Y2U5 | AID 1531; in the data active = binding response below about 67% or above about 130%
MEKK2mut PB1 HTS – signal of MEK5 binding to mutant human MEKK2 PB1 domain | bead flow cytometry, Alexa488-MEK5 binding to MEKK2 mutant | percent response, % at 10 µM | actives 0.35% (n = 290,000) | AID 1530; in the data active = percent response above about 24%, passing the limit was not always enough
MEKK2wt confirm – raises or lowers MEK5 binding to wildtype human MEKK2, retest | shares compounds with MEKK3 PB1 HTS | actives 2.4% (n = 5,900) | binding response (% of control), % at 10 µM | AID 1892 | bead flow cytometry, Alexa488-MEK5 binding to MEKK2 WT; actives lie on both sides; in the data active = binding response below about 16% or above about 210%; inactive = in between
MEKK2mut-MEK5 – signal of MEK5 binding to mutant human MEKK2, retest. shares compounds with MEKK3 PB1 HTS. bead flow cytometry, Alexa488-MEK5 binding to MEKK2 mutant. percent response, % at 10 µM. actives 2% (n = 5,900); in the data active = percent response mostly above about 71%, no sharp cut-off; inactive = mostly below about 38%;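 note: higher means compound restores mutant binding toward wildtype level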
MEKK3-MEK5 inh – MEKK3-MEK5 PB1 inhibition, single concentration confirmation. actives 1.8% (n = 5,900). bead flow cytometry, Alexa488-MEK5 binding to MEKK3; hits give low values. binding response (% of control), % at 10 µM. shares compounds with MEKK3 PB1 HTS;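 active = binding response below 72% of control, or above a set upper limit, though filed actives all read lower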;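 note: lower values mean stronger disruption of MEK5 binding to MEKK3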
Hits are given with their value; n = inactive; u = inconclusive; x = no result given; [ ] = another dose, or the depositor's remark.

SMILES	UBC13 inh	MEKK3 PB1 HTS	MEKK2wt PB1 HTS	MEKK2mut PB1 HTS	MEKK2wt confirm	MEKK2mut-MEK5	MEKK3-MEK5 inh
COc1cc(NC(=O)c2ccccc2Cl)c2ncccc2c1	n	n	n	26	n	n	n
O=C(C[n+]1cc(-c2ccccc2)n2c1CCC2)Nc1nc(-c2ccc(F)cc2)cs1	n	n	181	n	n	n	n
COc1ccc(S(=O)(=O)N2CCCC(C(=O)N3CCCC3)C2)cc1OC (configuration not stated)	n	x	x	x	x	x	x
COc1ccc(S(=O)(=O)N2CCCCC2)cc1NC(=O)Cc1cccs1	n	x	x	x	x	x	x
CCC(C)NCCCOc1c(C)cc(C)cc1Br (configuration not stated)	n	147	n	n	n	n	n
COC(=O)CCC(=O)OC1(C)C(=O)C2=CN(CCc3c[nH]c4ccccc34)C(c3ccc(OC)cc3)=CC2=C(Br)C1=O (configuration not stated)	n	n	n	n	x	x	x
COC(=O)c1nnn(-c2ccsc2C(=O)OC)c1C(=O)OC	n	145	n	n	n	n	n
CCCCn1c(N)c(N(CCOC)C(=O)C2CC(=O)N(c3cccc(SC)c3)C2)c(=O)[nH]c1=O (configuration not stated)	n	x	x	x	x	x	x
COc1ccc(S(=O)(=O)N2CCC(C(=O)N3CCCCC3)CC2)cc1OC	n	130	n	n	n	n	n
COc1cc2c(cc1OC)C(c1ccccc1F)NCC2 (configuration not stated)	n	n	n	n	x	x	x
CCCCCCc1cc2cc(-c3nnc(-c4ccccc4O)o3)c(=O)oc2cc1O	n	n	71[inhibitor]	n	n	n	n
C#CCOCCOCCOCCNc1nc(N2CCOCC2)nc(N2CCN(C(=O)[C@H]([C@@H](C)CC)n3cc([C@@H](N)Cc4ccc(O)cc4)nn3)CC2)n1	n	n	n	n	x	x	x
COc1ccccc1C(=O)NCCSCc1c(F)cccc1Cl	n	n	n	n	x	x	x
Cn1c(=O)c2cc(S(=O)(=O)NC(Cc3ccccc3)C(=O)NCC3CCCO3)ccc2n(C)c1=O (configuration not stated)	n	138	n	n	n	n	n
CCOC(=O)N/N=C/c1c(C)c(C(=O)c2ccc(F)cc2)n2ccccc12	n	74[inhibitor]	n	n	n	n	n
C=CCNC(=S)/N=c1/ccccn1C	n	n	n	n	x	x	x
Cc1cccc2sc(N(CCCN(C)C)C(=O)c3sc4ccccc4c3Cl)nc12	n	n	197	53	n	n	n
N/C(Cc1cccc2ccccc12)=N\OC(=O)c1cccs1	n	n	n	n	x	x	x
CC1(OC(=O)CCc2ccccc2)C(=O)C=C2C=C(c3ccc(C#N)cc3)N(Cc3ccccc3)C=C2C1=O (configuration not stated)	n	n	n	n	x	x	x
CCOc1ccc2nc(NCCCNS(=O)(=O)c3ccc(C)cc3)c(C#N)cc2c1	n	130	n	n	n	n	n
Cc1ccc(C2=NS(=O)(=O)N(C)C(C(=O)N3CCOCC3)=C2)cc1	n	n	n	n	x	x	x
O=S(=O)(/C=C/c1ccccc1)N1CCN(c2nc(-c3cccnc3)nc3ccccc23)CC1	n	n	n	n	x	x	x
CN(CC(=O)Nc1ccccc1Cl)C(=O)COC(=O)Cc1ccc(F)cc1	n	n	n	n	x	x	x
Cn1c(=O)c2sccc2n2c(CCCC(=O)Nc3ccc(F)cc3F)nnc12	n	n	n	n	x	x	x
CCn1c(O)c(C=NCc2ccccc2)sc1=S	n	n	n	n	x	x	x
CCc1ccc(OCC(=O)NC(=S)Nc2ccc(F)cc2)c(Br)c1	n	53.0[inhibitor]	n	n	n	n	n
COc1cccc(-c2cc3nc(-c4ccccc4)cc(N4CCC5(CC4)OCCO5)n3n2)c1	u	125	137	25	n	n	n

Screening results: PubChem, several laboratories
